Data published in ChEMBL document CHEMBL3433997, “St. Jude Leishmania screening dataset” (2016).

How the values were obtained:
Format in all cases: functional
[1] = target: Solute carrier family 2, facilitated glucose transporter member 1 (Homo sapiens) (UniProt P11166); assay: ST_JUDE_LEISH: Cytotoxicity at 2uM final concentration against transgenic Leishmania Mexicana promastigotes LmGLUT1 that are glucose transport deficient and complemented with the human glucose transporter GLUT1. Activity is measured by DNA content using SYBR green in vitro
Solute carrier family 2, facilitated glucose transporter member 1 (Homo sapiens), sequence (P11166 whole entry): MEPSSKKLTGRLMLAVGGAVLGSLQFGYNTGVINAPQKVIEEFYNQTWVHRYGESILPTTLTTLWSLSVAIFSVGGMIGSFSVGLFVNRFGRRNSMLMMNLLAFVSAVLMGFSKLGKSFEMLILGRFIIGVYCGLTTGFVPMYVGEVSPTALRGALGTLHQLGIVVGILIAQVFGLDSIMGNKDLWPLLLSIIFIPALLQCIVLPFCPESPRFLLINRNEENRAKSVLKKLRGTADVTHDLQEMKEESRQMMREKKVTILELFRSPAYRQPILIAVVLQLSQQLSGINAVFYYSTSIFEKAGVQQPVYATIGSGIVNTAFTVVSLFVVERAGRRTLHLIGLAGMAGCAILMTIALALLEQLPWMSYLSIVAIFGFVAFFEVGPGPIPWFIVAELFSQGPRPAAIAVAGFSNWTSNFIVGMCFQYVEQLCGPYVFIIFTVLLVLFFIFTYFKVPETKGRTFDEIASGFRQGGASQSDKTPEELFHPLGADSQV

[2] = target: Hexose transporter 1 (Plasmodium falciparum) (UniProt O97467); assay: ST_JUDE_LEISH: Cytotoxicity at 2uM final concentration against transgenic Leishmania Mexicana promastigotes LmPfHT that are glucose transport deficient and complemented with the Plasmodium falciparum hexose transporter. Activity is measured by DNA content using SYBR green in vitro
[3] = target: Glucose transporter (Leishmania mexicana) (UniProt O61059); assay: ST_JUDE_LEISH: Cytotoxicity at 2uM final concentration against transgenic Leishmania Mexicana promastigotes LmGT2 that are glucose transport deficient and complemented with the L. Mexicana glucose transporter 2. Activity is measured by DNA content using SYBR green in vitro

| Compound | inhibition [1] | inhibition [2] | inhibition [3] |
| --- | --- | --- | --- |
| COc1ccc(Nc2nccc(N3CCC(NC(=O)Nc4cccc(C(C)=O)c4)C3)n2)cc1 (stereo not given) | -3.73% | 0.98% | 3.49% |
| Nc1c2c(nc3ccc(NC(=O)c4ccccc4)cc13)CCCC2 | 3.15% | 2.68% | 4.86% |
| Cc1ccc(C)c(S(=O)(=O)Nc2ccc(Br)cc2C(=O)Nc2cccc(C(F)(F)F)c2)c1 | 0.14% | 0.63% | -1.9% |
| COc1ccc(C(=O)N2CCC3(CC2)C(=O)N(CC(=O)NCC2CCCCC2)CN3c2ccccc2)cc1 | 3.99% | 4.58% | 3.35% |
| O=S(=O)(c1ccc2ccccc2c1)N1CCCN(Cc2ccc(OCCCN3CCCCC3)cc2)CC1 | 63% | 71.4% | 45.5% |
| O=C(Nc1ccc(-c2ccccc2)cc1)Nc1cccc(OCCN2CCCC2)c1 | 7.09% | 4.18% | 4% |
| COc1cccc(-c2cnc(N)c(-c3nc4cc(Cl)c(F)cc4[nH]3)c2)c1 | 15.6% | 14.7% | 8.86% |
| COc1cc(NC(=O)N2CCc3ccc(OCCN4CCCCC4)cc32)cc(C(F)(F)F)c1 | 0.69% | 1.18% | 3.59% |
| OC(CN1CCN(C2CCCCC2)CC1)Cn1c2ccccc2c2cc(Br)ccc21 (stereo not given) | 1.23% | 0.82% | 0.47% |
| N#Cc1ccc2c(c1)CN(CCCCNC(=O)c1ccc(-c3ccccc3)cc1)CC2 | 3.14% | 3.16% | 3.99% |
| N#Cc1ccc(-c2ccc(C(=O)NCC3CCN(CCN4CCC(c5ccc6c(c5OCC(N)=O)CCCC6)CC4)CC3)cc2)cc1 | -0.38% | -0.09% | 2.54% |
| COc1ccc(-n2ccnc2)cc1CNC1CCN(CC2Cn3c(=O)ccc4ccc(F)c2c43)CC1 (stereo not given) | 4.7% | 4.54% | 5.24% |
| Cn1nc(-c2cccc(CN[C@@H]3CCc4ccc(O)cc43)c2)c2cnc(NC3CCCC3)nc21 | 4.2% | 3.87% | 4.68% |
| COc1ccccc1CCNc1ncnc2c1[nH]c1ccc(F)cc12 | 4.25% | 12.9% | 10.1% |
| O=C(CCc1c[nH]cn1)Nc1cccc(-c2ccc(-c3nc4ccccc4[nH]3)cc2)c1 | 6.89% | 4.68% | 6.77% |
| O=C(Nc1ccc([N+](=O)[O-])cc1)Nc1cc(C(F)(F)F)ccc1F | 0.91% | 1.47% | 3.15% |
| Cc1cccc2nc(-c3ccc(-c4cccc(CNCc5cnn(-c6ccccc6)n5)c4)s3)[nH]c12 | 3.52% | 2.05% | 1.93% |
| O=C(Nc1cccc(CN2CCN(C(=O)c3ccccc3)CC2)c1)c1cccs1 | 4.55% | 2.87% | 3.92% |
| O=C(Nc1ccc(-c2cccc(-c3nc4ccccc4[nH]3)c2)cc1)Nc1ccc(Cl)c(Cl)c1 | -0.46% | 0.83% | 0.9% |
| CCOc1ccc(C(C)NC(=O)c2ccc(OC)c(Br)c2)cc1OCC (stereo not given) | 1.14% | -0.71% | -0.9% |
| Cc1cc(N)nc2ccc(-c3cccc(CN)c3)cc12 | 0.78% | 0.76% | -2.14% |
| CCCN(c1ccc(O)c(CN2CCCCC2)c1)c1ccc([N+](=O)[O-])cn1 | 1.28% | 0.61% | 1.09% |
| Cc1nc2ccccc2c(O)c1-c1ccc(Cl)cc1 | 1.42% | -1.38% | -1.04% |
| COc1ccc(-c2nc(-c3ccc([N+](=O)[O-])cc3)no2)cc1OC | 1.91% | 2.39% | 1.76% |
| COc1ccc(NC(=O)Nc2cc(C)nc3cccnc23)cc1Cn1ccnc1 | 1.73% | 1.25% | 0.47% |
